Inconclusive results are not listed. The source made the active and inactive calls. Calls come from the whole dose curve; as a rule, active = well fitted cell-killing curve with a large enough effect; inconclusive = small, poorly fitted or top-dose-only effect, or effect the other way; inactive = flat fitted curve, though single readings scatter.
How the values were obtained:
Test in all cases: Primary qHTS to identify gynecologic anti-cancer compounds using libraries of approved drugs and bioactive compounds (AID 1345084); note: nearly all actives have a fitted effect of over 55% in size
Conditions in all cases: Gynecologic cancer cell panel viability, ATPlite luminescence, 48 h; series mostly up to 57.5 µM
OV90 = test system: OV90
In short: (§1)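 Measured: luminescence after ATPlite addition (15 min, RT). Exposure: 48 h, 37 C, 5% CO2.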

PA-1 = test system: PA-1
In short: as §1

SKOV3 = test system: SKOV3
In short: as §1

Tov-21-G = test system: Tov-21-G
In short: as §1

Tov112D = test system: Tov112D
In short: as §1
% is set by controls: 0 for no effect and ±100 for the full control effect.

C[C@H]1[C@H](C)CC[C@]2(C(=O)O)CC[C@]3(C)C(=CCC4[C@@]5(C)C[C@@H](O)[C@H](O)C(C)(C)C5CC[C@]43C)[C@H]12 (stereo not given in full)
inactive: Potency (OV90) | Potency (PA-1) | Potency (SKOV3) | Potency (Tov-21-G) | Potency (Tov112D)

OC[C@H]1O[C@@H](O[C@H]2[C@H](O)[C@@H](CO)O[C@@H](OCc3ccccc3)[C@@H]2O[C@@H]2OC[C@](O)(CO)[C@H]2O)[C@H](O)[C@@H](O)[C@@H]1O
inactive: Potency (OV90) | Potency (PA-1) | Potency (SKOV3) | Potency (Tov-21-G) | Potency (Tov112D)

CC1OC(O[C@H]2CC[C@@]3(C)C(CC[C@]4(C)C3CC=C3C5CC(C)(C)CC[C@]5(C(=O)OC5OC(CO)C(OC6OCC(OC7OCC(O)C(O)C7O)C(O)C6O)C(O)C5O)CC[C@]34C)C2(C)C)C(O)C(O)C1OC1OC(CO)C(O)C(OC2OC(CO)C(O)C(O)C2O)C1O (stereo not given in full)
inactive: activity change, negative = cytotoxicity (OV90) -14.5% [at 6.55 µM] | activity change, negative = cytotoxicity (PA-1) -1.37% [at 6.55 µM] | activity change, negative = cytotoxicity (SKOV3) 3.95% [at 6.55 µM] | activity change, negative = cytotoxicity (Tov-21-G) -4.11% [at 6.55 µM] | activity change, negative = cytotoxicity (Tov112D) -3.05% [at 6.55 µM]

COc1c2cc(c(O[C@@H]3O[C@H](CO)[C@@H](O)[C@H](O)[C@H]3O)c1OC)CCCCC(O)CCc1ccc(O)c-2c1 (stereo not given in full)
inactive: Potency (OV90) | Potency (PA-1) | Potency (SKOV3) | Potency (Tov-21-G) | Potency (Tov112D)

Cc1cn(C[C@H](N)C(=O)O)c(=O)n(Cc2ccsc2C(=O)O)c1=O
inactive: Potency (OV90) | Potency (PA-1) | Potency (SKOV3) | Potency (Tov-21-G) | Potency (Tov112D)

O=S(=O)(O)c1ccc(Nc2ncnc3c2ncn3[C@@H]2O[C@H](CO)[C@@H](O)[C@H]2O)cc1
inactive: Potency (OV90) | Potency (PA-1) | Potency (SKOV3) | Potency (Tov-21-G) | Potency (Tov112D)

C=Cc1ccc(O[C@@H]2O[C@H](CO[C@@H]3O[C@@H](C)[C@H](O)[C@@H](O)[C@H]3O)[C@@H](O)[C@H](O)[C@H]2O)cc1
inactive: Potency (OV90) | Potency (PA-1) | Potency (SKOV3) | Potency (Tov-21-G) | Potency (Tov112D)

CCC(C)C(N)C(=O)NCCN1CCOCC1 (stereo not given)
inactive: Potency (OV90) | Potency (PA-1) | Potency (SKOV3) | Potency (Tov-21-G) | Potency (Tov112D)

Cc1ccccc1N1CCN(S(=O)(=O)C[C@]23CC[C@H](C[C@@H]2NC(=O)[C@@H](N)CCS(C)(=O)=O)C3(C)C)CC1
inactive: Potency (OV90) | Potency (PA-1) | Potency (SKOV3) | Potency (Tov-21-G) | Potency (Tov112D)

Cc1ccc(Nc2nnc(-c3ccc([N+](=O)[O-])cc3)o2)cc1Cl
inactive: Potency (OV90) | Potency (PA-1) | Potency (SKOV3) | Potency (Tov-21-G) | Potency (Tov112D)

C[C@@H]1O[C@@H](O[C@H]2[C@H](OC(=O)[C@]34CCC(C)(C)C[C@H]3C3=CCC5[C@@]6(C)C[C@@H](O)[C@@H](O[C@@H]7O[C@H](CO)[C@@H](O)[C@H](O)[C@H]7O)[C@@](C)(CO)C6[C@H](O)C[C@@]5(C)[C@]3(C)CC4)OC[C@H](O)[C@@H]2O)[C@H](O)[C@H](O[C@@H]2OC[C@](O)(CO)[C@H]2O)[C@H]1O[C@@H]1OC[C@@H](O)[C@H](O[C@H]2O[C@H](C)[C@@H](O)[C@H](O)[C@@H]2O)[C@H]1O (stereo not given in full)
inactive: activity change, negative = cytotoxicity (OV90) -9.58% [at 6.55 µM] | activity change, negative = cytotoxicity (PA-1) 3.83% [at 6.55 µM] | activity change, negative = cytotoxicity (SKOV3) 3.05% [at 6.55 µM] | activity change, negative = cytotoxicity (Tov-21-G) -0.147% [at 6.55 µM] | activity change, negative = cytotoxicity (Tov112D) 7.72% [at 6.55 µM]

Cc1c(F)cc(C(=O)NC2CC2)cc1-c1ccc(C(=O)NCC(C)(C)C)cn1
inactive: Potency (OV90) | Potency (PA-1) | Potency (SKOV3) | Potency (Tov-21-G) | Potency (Tov112D)

C=C1C(=O)OC2CC(COC(=O)C(C)C)=C(C(C)CCCOC(C)=O)[C@@H](OC(C)=O)C12 (stereo not given in full)
inactive: Potency (OV90) | Potency (PA-1) | Potency (SKOV3) | Potency (Tov-21-G) | Potency (Tov112D)

C=C1CCC2[C@](C)(CCC[C@]2(C)C(=O)O)[C@H]1CC/C(C)=C/C(=O)OC (stereo not given in full)
inactive: Potency (OV90) | Potency (PA-1) | Potency (SKOV3) | Potency (Tov-21-G) | Potency (Tov112D)

CCC(CC)CC1(C(=O)Nc2ccccc2SC(=O)C(C)C)CCCCC1
inactive: Potency (OV90) | Potency (PA-1) | Potency (SKOV3) | Potency (Tov-21-G) | Potency (Tov112D)

O=C(O)c1cc(C(F)(F)F)ccc1N1CC[C@H](OCc2ccccn2)C1
inactive: Potency (OV90) | Potency (PA-1) | Potency (SKOV3) | Potency (Tov-21-G) | Potency (Tov112D)

CC(NC(=O)CC(=O)O)C(=O)Nc1ccccc1C(N)=O (stereo not given)
inactive: Potency (OV90) | Potency (PA-1) | Potency (SKOV3) | Potency (Tov-21-G) | Potency (Tov112D)

O=C(O)c1ccc(NC(=O)[C@H](CC2CCCC2)n2cnc(C(F)(F)F)c2)nc1
inactive: Potency (OV90) | Potency (PA-1) | Potency (SKOV3) | Potency (Tov-21-G) | Potency (Tov112D)

C=C1CC[C@@H]2C(C)(C)CCC[C@@]2(C)[C@@H]1CC/C(=C/C(=O)OC)COC(C)=O
inactive: Potency (OV90) | Potency (PA-1) | Potency (SKOV3) | Potency (Tov-21-G) | Potency (Tov112D)

— PubChem BioAssay (NCATS)
